Sampled rows, rich in hits. Any-hit rate of the full collection: about 1.4%.
Wee1 degr inh – Wee1 degradation inhibitors, primary screen, cell-based, HeLa, Wee1K328M-luciferase, luminescence; Wee1-like protein kinase (Homo sapiens), P30291; HeLa Luc-Wee1K328M stability; 100% = proteasome inhibitor MG132 effect; reporter increase, % at 5 µM; 220,000 compounds, 1.2% hits;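 active means activation above the mean of all tested compounds plus 3 SD, set per screening run, cut at about 8.8% in these data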;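 further: cells exposed to compound for 20 h before luminescence read; 0% = DMSO alone and 100% = MG132 at 30 µM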
Target sequence (P30291 whole entry K328M): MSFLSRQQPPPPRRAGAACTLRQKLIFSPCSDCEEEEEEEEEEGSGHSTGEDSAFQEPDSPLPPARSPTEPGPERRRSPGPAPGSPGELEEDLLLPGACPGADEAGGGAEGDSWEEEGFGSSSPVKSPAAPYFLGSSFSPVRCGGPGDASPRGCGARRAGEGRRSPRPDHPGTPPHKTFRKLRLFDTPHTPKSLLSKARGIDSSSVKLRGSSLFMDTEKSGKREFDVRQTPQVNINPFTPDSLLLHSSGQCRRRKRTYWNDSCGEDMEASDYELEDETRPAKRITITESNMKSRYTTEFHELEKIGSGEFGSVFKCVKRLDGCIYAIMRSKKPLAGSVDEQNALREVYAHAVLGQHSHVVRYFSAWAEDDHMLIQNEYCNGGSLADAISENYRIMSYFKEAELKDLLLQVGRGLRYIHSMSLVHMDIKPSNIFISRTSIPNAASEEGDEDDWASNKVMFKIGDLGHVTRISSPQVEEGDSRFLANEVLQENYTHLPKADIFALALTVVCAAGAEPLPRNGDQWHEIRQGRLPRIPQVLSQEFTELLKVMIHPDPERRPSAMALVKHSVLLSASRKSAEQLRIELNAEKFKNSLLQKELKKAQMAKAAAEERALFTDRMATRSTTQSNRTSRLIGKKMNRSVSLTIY
V-ATPase pH – regulators of yeast V-ATPase proton pumping, primary screen, pHLuorin cytosolic pH fluorescence; S. cerevisiae; response, % at 10 µM; 350,000 compounds, 0.37% hits; AID 504577, 2011; in the data active means response mostly above about 7.3%, no sharp cut-off; inactive means mostly below about 5.4%; further: actives read high
L929 necroptosis – inhibitors of zVAD-triggered necroptosis, primary screen, L929 cells | 220,000 compounds, 0.38% hits | L929 zVAD necroptosis rescue, ATP luminescence, 24 h; with zVAD 60 µM | AID 1377, 2008 | viability rescue, % at 10 µM;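 active means activation, scaled between plate controls, above about 75%, limit read from the data; inactive means activation under that limit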;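 further: 0% = zVAD with DMSO and 100% = DMSO alone without zVAD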
TNF necrop inh – inhibitors of TNF-alpha triggered necroptosis, primary screen, cell-based, Jurkat FADD-/-, single concentration; Jurkat FADD-/- TNF necroptosis rescue, ATP luminescence, 24 h; 0 = TNF only, 100 = no-TNF cells; activation (protection from cell death), % at 10 µM; 220,000 compounds, 0.068% hits; AID 463075, 2010;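 active means activation, meaning protection from cell death, of at least 50% relative to plate controls; inactive means activation below 50%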;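 further: necroptosis triggered by 40 ng/mL TNF-alpha added together with compound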
HSV replic up – enhancers of HSV replication in host cells, fold increase, host cell viability | maximum fold increase | AID 1956, 2009 | HSV replication augmentation in cells | 220,000 compounds, 0.005% hits; in the data active means maximum fold increase above about 1.5; tested in PC3 cells
Numbers without * were called inactive; i = inactive; u = inconclusive; x = not tested or not shown.

SMILES	Wee1 degr inh	V-ATPase pH	L929 necroptosis	TNF necrop inh	HSV replic up
COc1ccccc1C1=NOC(C)(c2nnc(-c3cccc(Cl)c3)o2)C1 (stereo not drawn)	x	-3	x	x	i
COc1ccc(CC(=O)NCCCSc2ccccc2)cc1OC	x	-2	x	x	x
N#C/C(=C/c1ccc(C(=O)O)cc1)C(=O)Nc1ccccc1	9.0*	0	0	0	i
Cc1ccc(NC(=O)N2C(=O)C3(OCCO3)c3ccccc32)cc1	21*	-7	65	1	i
Cc1c(NC(=O)CSc2nnc(-c3ccccc3F)o2)c(=O)n(-c2ccccc2)n1C	x	-3	x	x	x
COc1ccccc1NC(=O)C(C)N1C(=O)C2CCCCC2C1=O (stereo not drawn)	x	0	x	x	x
c1ccc(-c2nnc3n2-c2ccccc2SC3)cc1	0	0	-1	-1	i
CSc1sc(-c2ccnc(=S)[nH]2)c(-c2ccccc2)c1C#N	9.8*	-1	0	2	i
CCOC(=O)C1=C(C)C2C3C(=O)N(c4cc(C)ccc4C)C(=O)C3C1(C)C1C(=O)N(c3cc(C)ccc3C)C(=O)C21 (stereo not drawn)	9.1*	-1	3	-2	i
CCc1cc2cc(C(=O)Nc3ccc(F)cc3)sc2s1	0	4	0	1	i
CCCCn1c(N)c(N(CC(C)C)C(=O)CCNC(=O)c2ccc([N+](=O)[O-])cc2)c(=O)[nH]c1=O	x	-9	x	x	x
Cc1ccc(CC2(c3ccccc3)NC(=O)NC2=O)cc1 (stereo not drawn)	x	15*	x	x	x
O=C(NCc1ccccc1Cl)c1cc2ccccc2oc1=O	x	-2	x	x	x
COc1ccc(N2C(=O)C(CC(=O)Nc3ccccc3)N(Cc3cccs3)C2=O)cc1 (stereo not drawn)	5	16*	2	0	i
CC(C)CCN1C(=O)c2ccc(C(=O)NCC3CCCO3)cc2C1=O (stereo not drawn)	9.6*	0	0	1	i
O=C(c1ccccc1)c1cnc(Nc2ccccc2Cl)s1	7	1	0	12	i
Cc1c(CCC(=O)NCCCN2CCCC2=O)c(=O)oc2cc(O)ccc12	x	-3	x	x	x
CCc1ccc(OCCNC(=O)c2ccc(S(=O)(=O)N(C)C)cc2)cc1	9.9*	0	0	0	i
CN1CCN(C(=S)c2cn(Cc3ccc(F)cc3)c3ccccc23)CC1	9.2*	3	-1	2	i
O=C(Nc1nnc(S(=O)(=O)N2CCCCC2)s1)c1ccccc1Br	x	1	x	x	x
O=C(Nc1ccc(N2CCCC2)cc1)C(c1ccccc1)c1ccccc1	5	2	0	2	u
Cc1nn2c(NCCCN3CCOCC3)c3c(nc2c1-c1ccccc1)CCC3	-2	1	0	1	i
O=C(NCCCN1CCOCC1)c1ccc(Br)s1	0	1	0	0	i
O=c1oc2ccccc2cc1NCc1ccccc1O	8.9*	0	0	-9	i
O=C(CCN1C(=O)COc2ccccc21)NCCCN1CCCC1	x	-3	x	x	x
SMILES	Wee1 degr inh	V-ATPase pH	L929 necroptosis	TNF necrop inh	HSV replic up
Cc1cc(C)n(-c2ccc(C(=O)NCC(c3ccco3)N3CCCC3)cc2)n1 (stereo not drawn)	x	16*	x	x	x
O=C(CCC(=O)N1CCN(S(=O)(=O)c2ccc(Cl)cc2)CC1)Nc1ccc2ccccc2c1	10*	0	1	2	i
CCN(CC)CCOCCOC(=O)C1(c2ccccc2)CCCC1	x	-3	x	x	i
COc1ccc(-c2onc3ccc(Cl)cc23)cc1OC	1	x	75*	-6	x
CN(C)c1ccc(C(=O)OCC(=O)c2cccs2)cc1	9.0*	0	x	0	i
CCN(C(=O)COC(=O)c1cn(-c2ccccc2)nc1-c1ccccc1)C1CCS(=O)(=O)C1 (stereo not drawn)	2	-3	1	4	i
CCc1ccc(OCc2n[nH]c(=S)n2C(C)CCCC(C)C)cc1 (stereo not drawn)	0	-3	3	0	i
C=CCn1c(SCC(=O)c2[nH]c(C)c(C(=O)OCC)c2C)nc2scc(-c3ccc(OC)c(OC)c3)c2c1=O	9.4*	0	1	2	i
CCOC(=O)c1nnn(-c2ccc([N+](=O)[O-])cc2)c1C	8.8*	-2	-1	1	i
COC(C(=O)Nc1ccc(S(=O)(=O)N2CCCCC2)cc1)c1ccccc1 (stereo not drawn)	0	-6	0	60*	i

Source: PubChem
